# Reference: PubChem BioAssay (NCATS)
# Records with an inconclusive call do not appear. Unmarked numbers belong to inactive results. Active and inactive are the calls of the source. Calls follow the shape of the dose curve; as a rule, active = well fitted inhibition curve with a large enough effect; inconclusive = small, poorly fitted or top-dose-only effect; inactive = flat fitted curve, though single readings scatter.
# Legend:
# Assay in all cases: Cytotoxic Profiling of Annotated Libraries Using Quantitative High-Throughput Screening (AID 1296008); also: nearly all actives have a fitted effect of over 60% in size
# Conditions in all cases: Five cell lines viability, CellTiter-Glo ATP luminescence, 48-72 h; max response: hits give low values
# CRL-7250 = normal cell line; tested on: CRL-7250
# Method in brief: (§1)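 Cytotoxicity was measured as CellTiter-Glo ATP luminescence, read after 10 min at room temperature. Compound treatment of the cells lasted 48 or 72 hr at 37 degrees Celsius in a qHTS format.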
# HEK293 = tested on: HEK293
# Method in brief: as §1
# HaCat = tested on: HaCat
# Method in brief: as §1
# % is scaled to controls: 0 for no effect and ±100 for the full control effect; potency is read from the fitted curve at half-maximal effect.
compound,measurement,setting,value
C=CC(=O)Nc1ccc2ncnc(Nc3cccc(Br)c3)c2c1,Potency,CRL-7250,5.8 µM (active)
same,Potency,HEK293,20.6 µM (active)
same,Potency,HaCat,0.0461 µM (active)
CCC(C)CC(=O)OC1C(=O)C(CO)=CC(O)C1C(C)C (stereo not drawn),Potency,CRL-7250,18.4 µM (active)
same,Potency,HEK293,8.2 µM (active)
Fc1ccc2[nH]ccc2c1-c1nc(N2CCOCC2)c2sc(CN3CCN(CC4CC4)CC3)cc2n1,max response,CRL-7250,-20.6%
same,Potency,HEK293,18.4 µM (active)
COc1cc(S(C)(=O)=O)ccc1Nc1nc2ccc(-c3ccc(NC(=O)[C@H](C)c4ccc(F)cc4)cc3)cn2n1,outcome,CRL-7250,inactive
same,Potency,HEK293,0.331 µM (active)
C=C1C(=O)O[C@@H]2C[C@H](C)[C@@H]3CC(=O)C(C)=C3C[C@H]12,Potency,CRL-7250,10.3 µM (active)
same,Potency,HEK293,8.2 µM (active)
same,Potency,HaCat,14.6 µM (active)
CC(C)C[C@@H]1NC(=O)[C@@H](Cc2ccccc2)NC(=O)C(CCCCCC(=O)C2CO2)NC(=O)[C@@H]2CCCCN2C1=O (stereo partly drawn),Potency,CRL-7250,3.55 µM (active)
same,Potency,HEK293,2.82 µM (active)
same,Potency,HaCat,3.17 µM (active)
COc1cc2c(cc1OC(C)C)[C@H](c1ccc(Cl)cc1)N(c1ccc(N(C)CC3CCC(N4CCN(C)C(=O)C4)CC3)cc1)C(=O)C2 (stereo partly drawn),Potency,CRL-7250,18.4 µM (active)
same,max response,HEK293,-97.2%
CN(C)CCOC(C)(c1ccccc1)c1ccc(Cl)cc1 (stereo not drawn),Potency,CRL-7250,25.9 µM (active)
same,Potency,HEK293,20.6 µM (active)
COc1cc(NC(=O)c2cccc(-n3cc(NC(=O)Nc4cccc(C)c4)cn3)c2)cc(OC)c1OC,outcome,CRL-7250,inactive
same,Potency,HEK293,9.2 µM (active)
same,max response,HaCat,3.54%
Cc1nnc(C[C@@H]2C=C(c3ccc(Cl)cc3)c3ccccc3-n3c(C)nnc32)o1,Potency,CRL-7250,0.651 µM (active)
same,Potency,HEK293,1.16 µM (active)
same,max response,HaCat,-1.46%
O=C1Nc2nc(-c3c(O)cccc3OCC3CC3)cc([C@@H]3CCCNC3)c2CO1,max response,CRL-7250,-29.4%
same,Potency,HEK293,20.6 µM (active)
CC(C)S(=O)(=O)NC[C@H](C)c1ccc(-c2ccc(CCNS(C)(=O)=O)cc2)cc1,Potency,CRL-7250,4.61 µM (active)
same,Potency,HEK293,5.8 µM (active)
same,max response,HaCat,2.78%
CCCCNc1ncc(C(=O)NCc2ccc(-n3ccnc3)cc2)c(NC2CCC(O)CC2)n1 (stereo not drawn),Potency,CRL-7250,13 µM (active)
same,Potency,HEK293,7.31 µM (active)
same,Potency,HaCat,23.1 µM (active)
OC1C=C2C3CN(Cc4cc5c(cc43)OCO5)C2CC1O (stereo not drawn),Potency,CRL-7250,8.2 µM (active)
same,Potency,HEK293,6.51 µM (active)
CC(C)n1cnc2c(-c3cnc(N)nc3)nc(N3CCOCC3)nc21,Potency,CRL-7250,0.709 µM (active)
same,Potency,HEK293,1.78 µM (active)
same,Potency,HaCat,0.632 µM (active)
Nc1nc(NC2CC2)cc(-c2cccc(Cl)c2Cl)n1,max response,CRL-7250,-27.4%
same,Potency,HEK293,18.4 µM (active)
COC(=O)CC1OC(C)C2=C(O)c3c(O)cccc3C(=O)C23OC13 (stereo not drawn),Potency,CRL-7250,4.04 µM (active)
same,Potency,HEK293,2.86 µM (active)
CN1CCN(c2ccc(Nc3cc(-c4cccc(-n5ccc6cc(C7CC7)cc(F)c6c5=O)c4CO)cn(C)c3=O)nc2)CC1,Potency,CRL-7250,23.1 µM (active)
same,Potency,HEK293,11.6 µM (active)
same,Potency,HaCat,18.4 µM (active)
C=C1C(=O)O[C@H]2/C=C(/C)[C@@H](OC(C)=O)C/C=C(\C)C[C@@H](OC(=O)/C(=C/C)COC(=O)/C(=C/C)CO)[C@@H]12,Potency,CRL-7250,8.93 µM (active)
same,Potency,HEK293,3.17 µM (active)
CC(C)S(=O)(=O)Nc1ccc(F)c(C(=O)c2c[nH]c3ncc(-c4cccnc4)cc23)c1F,Potency,CRL-7250,18.4 µM (active)
same,Potency,HEK293,14.6 µM (active)
Cn1ncc(Cl)c1-c1cc(C(=O)N[C@H](CN)Cc2ccc(F)c(F)c2)sc1Cl,max response,CRL-7250,-4.08%
same,Potency,HEK293,1.3 µM (active)
C=C1C(=O)O[C@@H]2[C@H]3C(C)=CC(=O)C3=C(C)CC[C@@H]12,Potency,CRL-7250,7.31 µM (active)
same,Potency,HEK293,2.06 µM (active)
COCC(=O)NC/C=C/c1ccc2ncnc(Nc3ccc(Oc4ccc(C)nc4)c(C)c3)c2c1,Potency,CRL-7250,9.2 µM (active)
same,Potency,HEK293,14.6 µM (active)
CCn1c2ccccc2c2cc(Nc3ccnc(NCCCN4CCOCC4)n3)ccc21,Potency,CRL-7250,18.4 µM (active)
same,Potency,HEK293,9.2 µM (active)
CC(C)=CCCC1(C)/C=C/C(OC(=O)C=C(C)C)C(C)(O)/C=C/C(=O)/C(CO)=C\C1 (stereo not drawn),max response,CRL-7250,-29.1%
same,Potency,HEK293,2.52 µM (active)
CN1CCN(Cc2ccc(NC(=O)Cc3ccc(Oc4cc(NC(=O)C5CC5)ncn4)cc3)cc2C(F)(F)F)CC1,Potency,CRL-7250,5.8 µM (active)
same,max response,HEK293,-105%
same,max response,HaCat,-122%
O=C(NCCCc1ccccc1)c1cccc(-c2cc(O)c3ncccc3c2)c1,Potency,CRL-7250,5.17 µM (active)
same,Potency,HEK293,20.6 µM (active)
same,Potency,HaCat,25.9 µM (active)
C[C@@H]1O[C@@H](O[C@H]2[C@H](OC(=O)[C@]34CCC(C)(C)C[C@H]3C3=CCC5[C@@]6(C)C[C@H](O)[C@H](O[C@@H]7O[C@H](CO)[C@@H](O)[C@H](O)[C@H]7O)[C@](CO)(C(=O)O)C6CC[C@@]5(C)[C@]3(C)C[C@H]4O)OC[C@H](O)[C@@H]2O)[C@H](O)[C@H](O)[C@H]1O[C@@H]1OC[C@@H](O)[C@H](O[C@@H]2OC[C@](O)(CO)[C@H]2O)[C@H]1O (stereo partly drawn),Potency,CRL-7250,1.38 µM (active)
same,Potency,HEK293,0.692 µM (active)
CCCCNc1ncc(-c2ccc(CN3CCOCC3)cn2)c(NC2CCC(O)CC2)n1 (stereo not drawn),max response,CRL-7250,-14.5%
same,max response,HEK293,-11.5%
C[C@@H](N[C@H]1CCCC[C@@H]1NC(=O)c1ccc(Cl)cc1)c1cccc2ccccc12,max response,CRL-7250,0.829%
same,Potency,HEK293,20.6 µM (active)
same,max response,HaCat,-13%
Cn1c(=O)c2c(ncn2Cc2ccc(C(C)(C)C)cc2)n(C)c1=O,Potency,CRL-7250,1.3 µM (active)
same,Potency,HEK293,1.64 µM (active)
same,max response,HaCat,-22.1%
Fc1ccc(-c2nc(C3CCNCC3)sc2-c2ccnc(NC3CC3)n2)cc1,outcome,CRL-7250,inactive
same,Potency,HEK293,1.64 µM (active)
same,Potency,HaCat,5.17 µM (active)
